Assay results taken from PubChem BioAssay (Tox21).
Results filed as inconclusive are left out. Active and inactive are the calls of the source. Unless noted, the call rests on the fitted dose curve; in most records, active means well fitted curve in the direction sought with a large enough effect in the repeat runs; inconclusive means weak or mixed curves; inactive means no such curve, though single readings can be large; an effect the other way counts as inactive or inconclusive. Where a SMILES comes first, the peptide text is derived from it. [ ]: non-standard residue; d: D form. pGlu = O=C1CC[C@@H](C(=O)O)N1

Tests used:
[1] = molecular target: Peroxisome proliferator-activated receptor delta (Homo sapiens) (UniProt Q03181); assay: qHTS assay to identify small molecule agonists of the peroxisome proliferator-activated receptor delta (PPARd) signaling pathway (AID 743212; calls by dose curve)
Procedure, shortened: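 HEK293H UAS-bla reporter cells, human PPARd system; compounds delivered in DMSO after 5 h plating, then at 37 C. Beta-lactamase FRET read, 2 h RT substrate step.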

[2] = qHTS assay to identify small molecule antagonists of the peroxisome proliferator-activated receptor delta (PPARd) signaling pathway - cell viability counter screen (AID 743213); further: nearly all actives have a fitted effect of over 50% in size
Procedure, shortened: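 Same-well viability: cells pre-incubated 5 h, dosed with compound plus 300 nM L165041, kept 17 h at 37 C, FRET substrate 2 h RT, then CellTiter-Glo 30 min RT and luminescence.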

[3] = molecular target: Peroxisome proliferator-activated receptor delta (Homo sapiens) (UniProt Q03181); assay: qHTS assay to identify small molecule antagonists of the peroxisome proliferator-activated receptor delta (PPARd) signaling pathway (AID 743215; active means well fitted inhibition curve with a large enough effect in the signal ratio in the repeat runs, not every such curve was filed as active; the % refers to the signal ratio;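 further: cells stimulated with agonist L165041 at 300 nM final during compound exposure; series mostly up to about 62 µM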)
Procedure, shortened: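 HEK293H UAS-bla, PPARd; agonist L165041 300 nM final with cpd in DMSO; 37 C 17 h; FRET substrate, RT 2 h; fluorescence intensity.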

[4] = molecular target: Bile acid receptor (Homo sapiens) (UniProt Q96RI1); assay: qHTS assay to identify small molecule antagonists of the farnesoid-X-receptor (FXR) signaling pathway (AID 743217; active means well fitted inhibition curve with a large enough effect in the signal ratio in the repeat runs, not every such curve was filed as active; the % refers to the signal ratio)
Procedure, shortened: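 GeneBLAzer FXR-UAS-bla HEK 293T, CDCA-stimulated (50 uM final). Compound treatment 16 h, 37 °C. Detection: beta-lactamase cleavage of B/G FRET substrate, fluorescence.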

[5] = molecular target: Bile acid receptor (Homo sapiens) (UniProt Q96RI1); assay: qHTS assay to identify small molecule agonists of the farnesoid-X-receptor (FXR) signaling pathway (AID 743220; active means well fitted activation curve with a large enough effect in the signal ratio in the repeat runs, not every such curve was filed as active; the % refers to the signal ratio)
Procedure, shortened: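 Beta-lactamase reporter under UAS control in GeneBLAzer FXR HEK 293T cells (5000/well) measured with LiveBLAzer FRET substrate after 2 h at room temperature. Compound exposure lasted 16 h at 37C.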

[6] = qHTS assay to identify small molecule antagonists of the farnesoid-X-receptor (FXR) signaling pathway - cell viability counter screen (AID 743221; active means well fitted cell-killing curve with a large enough effect in the repeat runs, not every such curve was filed as active; further: nearly all actives have a fitted effect of over 50% in size)
Procedure, shortened: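 GeneBLAzer FXR-UAS-bla HEK 293T cells, compound plus chenodeoxycholic acid (50 uM final), 16 h at 37 C. CellTiter-Glo added to the same wells after the beta-lactamase read; luminescence read after 30 min at room temperature as viability.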

[7] = molecular target: Vitamin D3 receptor (Homo sapiens) (UniProt P11473); assay: qHTS assay to identify small molecule agonists of the vitamin D receptor (VDR) signaling pathway (AID 743222; calls by dose curve)
Procedure, shortened: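 In VDR-bla cells, compound-induced beta-lactamase expression is quantified by FRET substrate fluorescence. Treatment lasts 16 h at 37C; substrate develops 2 h at room temperature.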

[8] = qHTS assay to identify small molecule agonists of the vitamin D receptor (VDR) signaling pathway - cell viability counter screen (AID 743224); further: series mostly up to about 63 µM; nearly all actives have a fitted effect of over 50% in size
Procedure, shortened: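 Plated VDR-bla cells (4 h, 37C) received compound, incubated 16 h, then LiveBLAzer substrate 2 h RT; CellTiter-Glo added afterwards, luminescence read at 30 min.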

[9] = qHTS assay to identify small molecule agonists of the farnesoid-X-receptor (FXR) signaling pathway - cell viability counter screen (AID 743218); further: nearly all actives have a fitted effect of over 45% in size
Procedure, shortened: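 Parallel cytotoxicity test: compound-treated (16 h, 37 C) HEK 293T FXR-bla reporter cells were lysed with CellTiter-Glo and luminescence recorded.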

[10] = molecular target: Vitamin D3 receptor (Homo sapiens) (UniProt P11473); assay: qHTS assay to identify small molecule antagonists of the vitamin D receptor (VDR) signaling pathway (AID 743223; active means well fitted inhibition curve with a large enough effect in the signal ratio in the repeat runs, not every such curve was filed as active; the % refers to the signal ratio)
Procedure, shortened: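 VDR-bla cells were treated with compound plus 3 nM final 1alpha,25-dihydroxyvitamin D3 for 16 h at 37C. Beta-lactamase reporter read by B/G FRET substrate fluorescence after 2 h at room temperature. qHTS format.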
On the % scale 0 is the no-effect control and ±100 the full control effect.

Chain of Bile acid receptor (Homo sapiens) (Q96RI1 whole entry, looked up): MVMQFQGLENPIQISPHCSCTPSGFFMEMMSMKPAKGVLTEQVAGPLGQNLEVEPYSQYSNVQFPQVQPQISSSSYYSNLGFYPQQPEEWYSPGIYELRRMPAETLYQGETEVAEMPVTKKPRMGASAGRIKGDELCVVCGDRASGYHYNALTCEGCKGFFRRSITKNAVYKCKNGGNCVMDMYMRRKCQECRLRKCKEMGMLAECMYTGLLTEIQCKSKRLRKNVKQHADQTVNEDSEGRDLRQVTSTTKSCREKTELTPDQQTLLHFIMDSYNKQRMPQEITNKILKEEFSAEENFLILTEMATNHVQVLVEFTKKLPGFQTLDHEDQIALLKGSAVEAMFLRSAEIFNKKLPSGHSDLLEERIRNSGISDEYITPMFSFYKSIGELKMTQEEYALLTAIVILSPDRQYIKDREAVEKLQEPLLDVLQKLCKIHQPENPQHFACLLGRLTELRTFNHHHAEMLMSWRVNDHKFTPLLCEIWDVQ
Chain of Vitamin D3 receptor (Homo sapiens) (P11473 whole entry, looked up): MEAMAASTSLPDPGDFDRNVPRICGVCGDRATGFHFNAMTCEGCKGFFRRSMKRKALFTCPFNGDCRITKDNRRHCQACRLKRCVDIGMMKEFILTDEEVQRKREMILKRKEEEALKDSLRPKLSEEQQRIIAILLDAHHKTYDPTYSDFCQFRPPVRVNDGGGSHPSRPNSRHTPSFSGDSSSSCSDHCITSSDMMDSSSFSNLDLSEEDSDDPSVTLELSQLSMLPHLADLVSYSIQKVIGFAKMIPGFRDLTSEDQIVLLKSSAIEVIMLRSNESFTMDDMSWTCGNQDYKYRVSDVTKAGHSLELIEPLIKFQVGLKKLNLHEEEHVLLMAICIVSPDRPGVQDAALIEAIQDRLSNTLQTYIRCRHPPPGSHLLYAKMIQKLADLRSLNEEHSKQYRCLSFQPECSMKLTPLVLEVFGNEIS
Chain of Peroxisome proliferator-activated receptor delta (Homo sapiens) (Q03181 whole entry, looked up): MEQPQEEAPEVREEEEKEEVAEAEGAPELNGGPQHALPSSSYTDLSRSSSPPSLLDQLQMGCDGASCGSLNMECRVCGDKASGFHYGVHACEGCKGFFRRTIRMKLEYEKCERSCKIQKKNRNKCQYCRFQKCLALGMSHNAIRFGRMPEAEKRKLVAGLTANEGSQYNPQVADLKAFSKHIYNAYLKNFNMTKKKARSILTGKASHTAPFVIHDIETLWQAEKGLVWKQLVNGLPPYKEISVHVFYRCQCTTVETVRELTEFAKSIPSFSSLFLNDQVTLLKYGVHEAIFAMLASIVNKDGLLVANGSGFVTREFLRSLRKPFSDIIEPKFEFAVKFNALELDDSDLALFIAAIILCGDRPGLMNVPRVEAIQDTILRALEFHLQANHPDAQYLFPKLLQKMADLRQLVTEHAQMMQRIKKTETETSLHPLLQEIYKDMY

CC(C)CC(C)(N)C#N (stereo not drawn)
inactive: outcome [1] | outcome [2] | outcome [3] | outcome [4] | outcome [5] | outcome [6] | outcome [7] | outcome [8]

NC(=O)Cc1cccc2ccccc12
inactive: outcome [1] | outcome [2] | outcome [3] | outcome [4] | outcome [9] | outcome [5] | outcome [6] | outcome [8]

Cc1cccc(C)c1NC(=O)CC12CCCN1CCC2
inactive: outcome [1] | outcome [2] | outcome [3] | outcome [4] | outcome [9] | outcome [5] | outcome [6]

Cc1nc2ccc(CN(C)c3ccc(C(=O)N[C@@H](CCC(=O)O)C(=O)O)s3)cc2c(=O)[nH]1
inactive: outcome [1] | outcome [2] | outcome [3] | outcome [9] | outcome [5] | outcome [6] | outcome [7] | outcome [10] | outcome [8]

O=C(O)c1cn(C2CC2)c2cc(N3CCNCC3)c(F)cc2c1=O
inactive: outcome [1] | outcome [2] | outcome [3] | outcome [9] | outcome [5] | outcome [6]

c1ccc(CCc2ccccc2)cc1
inactive: outcome [1] | outcome [2] | outcome [3] | outcome [4] | outcome [9] | outcome [5] | outcome [6] | outcome [10] | outcome [8]

CC(C)(C)C(=O)Oc1ccc(S(=O)(=O)Nc2ccccc2C(=O)NCC(=O)O)cc1
inactive: outcome [1] | outcome [2] | outcome [3] | outcome [4] | outcome [5] | outcome [6] | outcome [7] | outcome [8]

CC(=O)c1ccc2ccccc2c1
inactive: outcome [1] | outcome [2] | outcome [3] | outcome [9] | outcome [5] | outcome [6] | outcome [10] | outcome [8]

CC1=NN(c2cc(S(=O)(=O)O)ccc2Cl)C(=O)C1N=Nc1ccccc1 (stereo not drawn)
inactive: outcome [1] | outcome [2] | outcome [3] | outcome [4] | outcome [9] | outcome [5] | outcome [6] | outcome [7] | outcome [10] | outcome [8]

CC1=NS(=O)(=O)c2cc(Cl)ccc2N1
inactive: outcome [1] | outcome [2] | outcome [3] | outcome [9] | outcome [6]

Cc1ccc(C(=O)c2ccccc2)cc1
inactive: outcome [1] | outcome [2] | outcome [3] | outcome [9] | outcome [5] | outcome [6] | outcome [7] | outcome [10] | outcome [8]

CCCCS(=O)(=O)N[C@@H](Cc1ccc(OCCCCC2CCNCC2)cc1)C(=O)O
inactive: outcome [1] | outcome [2] | outcome [3] | outcome [9] | outcome [6] | outcome [8]

O=C(c1ccccc1)C1(O)CCCCC1
inactive: outcome [1] | outcome [2] | outcome [3] | outcome [9] | outcome [6] | outcome [8]

c1coc(CNc2ncnc3nc[nH]c23)c1
inactive: outcome [1] | outcome [2] | outcome [3] | outcome [9] | outcome [6] | outcome [10] | outcome [8]

CCCCCCCCCC[N+](C)(C)[O-]
inactive: outcome [1] | outcome [2] | outcome [3] | outcome [9] | outcome [6] | outcome [7] | outcome [8]

O=C(O)c1cc(C(=O)O)cc(C(=O)O)c1
inactive: outcome [1] | outcome [2] | outcome [3] | outcome [9] | outcome [6] | outcome [7] | outcome [10] | outcome [8]

CC1=C(C/C=C(\C)CCC[C@H](C)CCC[C@H](C)CCCC(C)C)C(=O)c2ccccc2C1=O
inactive: outcome [1] | outcome [2] | outcome [3] | outcome [9] | outcome [6] | outcome [7] | outcome [10]

CC[N+](C)(CC)CCOC(=O)C1c2ccccc2Oc2ccccc21
inactive: outcome [1] | outcome [2] | outcome [3] | outcome [9] | outcome [6] | outcome [7] | outcome [8]

COc1ccc2cc1Oc1cc3c(cc1OC)CC[N+](C)(C)[C@H]3Cc1ccc(cc1)Oc1c(OC)c(OC)cc3c1[C@@H](C2)[N+](C)(C)CC3
inactive: outcome [1] | outcome [2] | outcome [3] | outcome [9] | outcome [6] | outcome [7] | outcome [10] | outcome [8]

CCOC(=O)OC(C)OC1=C(C(=O)Nc2ccccn2)N(C)S(=O)(=O)c2ccccc21 (stereo not drawn)
inactive: outcome [1] | outcome [2] | outcome [3] | outcome [9] | outcome [6] | outcome [7] | outcome [8]

Cc1onc(-c2c(Cl)cccc2Cl)c1C(=O)Cl
inactive: outcome [1] | outcome [2] | outcome [3] | outcome [9] | outcome [6] | outcome [7] | outcome [8]

NC(N)=NCCN1CCCCCCC1
inactive: activation [1] 3.33% [at 0.55 µM] | viability change, negative = cytotoxic [2] 2.8% [at 0.575 µM] | ratio activity, negative = inhibition [3] 5.69% [at 0.575 µM] | viability change, negative = cytotoxic [9] 2.57% [at 0.55 µM] | activity change, negative = cytotoxicity [6] -1.17% [at 0.55 µM] | activity change, negative = cytotoxicity [8] -13.4% [at 0.55 µM]

CC(=O)Oc1cccc(C)c1
inactive: outcome [1] | outcome [2] | outcome [3] | outcome [9] | outcome [6] | outcome [8]

Cc1ccc(C(=O)Nc2ccc(S(=O)(=O)O)c3cc(S(=O)(=O)O)cc(S(=O)(=O)O)c23)cc1NC(=O)c1cccc(NC(=O)Nc2cccc(C(=O)Nc3cc(C(=O)Nc4ccc(S(=O)(=O)O)c5cc(S(=O)(=O)O)cc(S(=O)(=O)O)c45)ccc3C)c2)c1
inactive: outcome [1] | outcome [2] | outcome [3] | outcome [9] | outcome [6] | outcome [7] | outcome [10] | outcome [8]

O=C(O)CCSCCC(=O)O
inactive: outcome [1] | outcome [2] | outcome [3] | outcome [9] | outcome [6] | outcome [8]

CCCn1cc[n+](C)c1C
inactive: outcome [1] | outcome [2] | outcome [3] | outcome [9] | outcome [6] | outcome [8]

C=CN1CCCCCC1=O
inactive: outcome [1] | outcome [2] | outcome [3] | outcome [9] | outcome [6] | outcome [7] | outcome [8]

CCNC(=O)[C@@H]1CCCN1C(=O)[C@H](CCCN=C(N)N)NC(=O)[C@H](CC(C)C)NC(=O)CNC(=O)[C@H](Cc1ccc(O)cc1)NC(=O)[C@H](CO)NC(=O)[C@H](Cc1c[nH]c2ccccc12)NC(=O)[C@H](Cc1cnc[nH]1)NC(=O)[C@@H]1CCC(=O)N1 ([pGlu]HWSYGLRP-NHEt)
inactive: outcome [1] | outcome [2] | outcome [3] | outcome [9] | outcome [6] | outcome [7] | outcome [10]
